Results: the supplement of paper PMC3334620
Over roughly 33,000 sequences, “E-score (-0.5 to 0.5)” has its median near -0.021; the highest 2% begin near 0.32. The sample as a whole holds a higher share of the highest values than the screen did.

These sequences were tested against T1, Zap1 (UniProt P47043) (assay: PBM E-score (8-mer binding enrichment) (E-score (-0.5 to 0.5)); higher = stronger / more preferred TF binding). Settings: protein concentration: 200 nM; construct: GST-full length.
T1 sequence: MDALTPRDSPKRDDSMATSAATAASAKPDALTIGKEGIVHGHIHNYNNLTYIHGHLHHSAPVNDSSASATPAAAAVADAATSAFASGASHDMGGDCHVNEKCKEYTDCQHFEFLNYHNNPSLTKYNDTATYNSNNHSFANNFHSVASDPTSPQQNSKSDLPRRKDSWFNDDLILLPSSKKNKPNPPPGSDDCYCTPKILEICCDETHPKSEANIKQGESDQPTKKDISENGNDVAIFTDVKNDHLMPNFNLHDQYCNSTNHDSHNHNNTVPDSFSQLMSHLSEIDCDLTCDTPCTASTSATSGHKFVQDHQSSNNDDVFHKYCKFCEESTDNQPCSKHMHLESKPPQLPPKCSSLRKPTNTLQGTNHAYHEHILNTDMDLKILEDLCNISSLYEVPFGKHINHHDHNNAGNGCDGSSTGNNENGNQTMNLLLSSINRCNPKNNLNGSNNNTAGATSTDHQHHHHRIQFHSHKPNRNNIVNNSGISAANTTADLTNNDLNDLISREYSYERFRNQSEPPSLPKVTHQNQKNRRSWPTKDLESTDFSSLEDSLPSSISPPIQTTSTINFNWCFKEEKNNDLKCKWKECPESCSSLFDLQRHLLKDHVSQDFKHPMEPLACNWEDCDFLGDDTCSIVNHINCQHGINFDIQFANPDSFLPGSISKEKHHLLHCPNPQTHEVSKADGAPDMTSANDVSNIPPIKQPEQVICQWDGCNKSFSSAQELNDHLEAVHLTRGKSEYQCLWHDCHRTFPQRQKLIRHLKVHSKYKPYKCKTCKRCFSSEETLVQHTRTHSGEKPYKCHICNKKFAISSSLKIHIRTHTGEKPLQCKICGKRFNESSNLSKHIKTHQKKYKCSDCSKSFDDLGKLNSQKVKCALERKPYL
Procedure, shortened: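 Masliner-normalised scans of fluorescent anti-GST signal were the basis for scoring. That signal came from GST-tagged yeast transcription factors applied at about 100-200 nM to double-stranded universal all-10-mer Agilent arrays on fresh or once-stripped slides. Each ungapped eight-base word, pooled with its reverse complement, received an E-score from the Universal PBM Analysis Suite.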

| Sequence | PBM E-score |
| --- | --- |
| CCCTAAGA | 0.263 |
| AACCCTCA | 0.383 |
| ATATGGGG | -0.0334 |
| ACCTTGCT | 0.218 |
| AGGTCAGG | 0.141 |
| ACAAGTCC | -0.0469 |
| TCCAGCGA | -0.138 |
| ACAACCCA | 0.286 |
| GGATCCCC | -0.152 |
| AAAAGCGT | -0.06 |
| GCCCTGCA | -0.195 |
| ATGGGGTG | 0.143 |
| CCTTGGTC | 0.0233 |
| ATACAGAA | 0.0186 |
| AACCATGA | 0.357 |
| ACACAAGG | 0.132 |
| AGGTATAA | 0.317 |
| GGCGGTAA | 0.125 |
| CGGGTAAG | -0.078 |
| GACCCCAA | 0.172 |
| AAGGGTGA | 0.293 |
| AACTAATA | 0.314 |
| AGTTATCA | 0.186 |
| ATTTCTGG | 0.0521 |
| GCATGACC | 0.234 |
| AGGGGCAG | -0.186 |

| Sequence | PBM E-score |
| --- | --- |
| CCCCTGAA | 0.127 |
| GCCCACCC | 0.335 |
| AGGTTGTG | 0.349 |
| CCTCGAGC | 0.0178 |
| CAACCCAA | 0.272 |
| ACACTCGT | -0.0522 |
| GCCACCCA | -0.0281 |
| CGTTGTGA | -0.151 |
| AGAGCGTG | -0.169 |
| ATGGGTAA | 0.242 |
| AGGTTGTA | 0.338 |
| CCACATCG | 0.0835 |
| CAGGGTCG | 0.275 |
| AAACAGGT | 0.135 |
| GGCCTTAA | 0.319 |
| ACCTCGTA | 0.189 |
| CAGTACAG | 0.091 |
| ACTGTGGG | -0.145 |
| CCACAAGC | 0.0428 |
| AACCTACG | 0.123 |
| GCATGGAA | -0.169 |
| CACTTTAC | 0.0657 |
| CCAGGTTA | 0.382 |
| GTCCTTGA | 0.113 |
| CCGCGCGG | 0.332 |
| AACCACTA | 0.369 |

| Sequence | PBM E-score |
| --- | --- |
| CGTGGTTC | 0.185 |
| ACATAGCC | -0.0651 |
| CAAACCAC | 0.0159 |
| AAGGTCCC | 0.152 |
| CTTAGAGC | 0.0313 |
| AATTCTTG | -0.0794 |
| TGATTGAA | 0.154 |
| AATAACCG | 0.421 |
| CTCGTAAG | 0.215 |
| AGACAATA | 0.0476 |
| CTACCTTA | 0.327 |
| CATTAACA | 0.0919 |
| AGGTCTCC | 0.00142 |
| CGGTTGTC | 0.279 |
| CCTGCAAG | -0.043 |
| CATTAACG | 0.0999 |
| AAAAGCAG | -0.0944 |
| ATGGGTTA | 0.455 |
| AGACCCTA | 0.298 |
| ACGGATGG | -0.0981 |
| ACCGCAAA | 0.205 |
| CACCGCGG | 0.176 |
| ATAACCGA | 0.349 |
| AGTCATTA | -0.17 |
| ATCCTTTG | 0.161 |
| AACAACAA | 0.181 |

| Sequence | PBM E-score |
| --- | --- |
| AACTGTCT | -0.105 |
| TCCCTCAA | 0.014 |
| ATAACCAC | 0.46 |
| GCTGAGAA | -0.156 |
| CATAACCG | 0.395 |
| CGTCTCAC | -0.107 |
| AACCCTGG | 0.392 |
| ACCCTCAT | 0.267 |
| ATTCTCTG | -0.159 |
| AGTTGGTC | 0.0383 |
| GCCCACCA | -0.217 |
| ACGCATAC | -0.101 |
| GTTGTATA | 0.117 |
| AACCTAGT | 0.161 |
| ATAGGTTA | 0.46 |
| GTATGATA | 0.14 |
| ACAGGTTC | -0.12 |
| GGTAACCA | 0.461 |
| TAGGTTAA | 0.319 |
| ATTACCTG | 0.149 |
| CCAAAAAC | 0.256 |
| AGGGGGTG | -0.204 |
| GGGGTTAC | 0.464 |
| AGCCTTGG | -0.208 |
| AGTTATAA | 0.193 |
| ACCCGGTC | -0.0272 |

| Sequence | PBM E-score |
| --- | --- |
| GATATATA | 0.2 |
| GAACCCGA | 0.0725 |
| ACAGAAAG | 0.11 |
| ACTCTCGG | 0.0208 |
| GTAGGGCA | -0.143 |
| AGAGATTA | -0.0587 |
| CGTCATTA | -0.145 |
| AGAACCAA | 0.148 |
| AAGACCCG | 0.0601 |
| GGATAAAC | 0.149 |
| ACCAGGGA | -0.00163 |
| ACTATGGC | -0.0314 |
| ATACCTCA | 0.223 |
| ATAGGGTA | 0.38 |
| CCCCTAAA | 0.0485 |
| CCGATAGC | -0.225 |
| TAACCTAA | 0.399 |
| CGTTATTA | 0.114 |
| AGATTAAA | 0.2 |
| AAATGGGT | 0.265 |
| CCGTGACA | -0.136 |
| AACGCATT | 0.0284 |
| GCGTCCCC | -0.249 |
| AGTAGCAG | -0.0921 |
| GGAACCTA | 0.146 |
| GACTGTAC | -0.147 |

| Sequence | PBM E-score |
| --- | --- |
| CTTATTTA | 0.0152 |
| AAGTTGCG | 0.0515 |
| ACCGCAAC | 0.341 |
| ATGAGCAT | 0.049 |
| TCGTTAAA | -0.0347 |
| ATCTGAGG | 0.094 |
| CGGTACCA | 0.303 |
| CACTACGC | -0.163 |
| GTGCACGA | 0.0644 |
| AACCCGAA | 0.327 |
| TAGATATA | 0.172 |
| CAGCTAAA | 0.0244 |
| AAACCCAA | 0.312 |
| CTACTCGC | -0.18 |
| CTTAGACC | -0.0476 |
| ACTATCGC | -0.0428 |
| CCCTGCCA | -0.00313 |
| CACTAGAG | 0.0544 |
| CTGACCTC | 0.194 |
| ACTAACCC | 0.271 |
| CTTGTGAC | 0.0651 |
| AGTACTCA | -0.0985 |
| CCCCTATA | -0.102 |
| GTGACGCA | 0.0591 |
| GACACACA | 0.028 |
| CCCTACAA | 0.33 |

| Sequence | PBM E-score |
| --- | --- |
| AGCCTCTA | -0.101 |
| CCCTAACC | 0.33 |
| CACCCTGG | 0.169 |
| CGTACCAC | 0.0803 |
| CGTAATCA | 0.196 |
| ACCCTATG | 0.368 |
| AGGGTACT | 0.441 |
| AAAACCCG | 0.131 |
| TATAACCA | 0.45 |
| ATATATAA | 0.249 |
| GGTTAAGA | 0.364 |
| CGAAGCAA | -0.00093 |
| AAAGGGCT | 0.00434 |
| AGCAACCG | -0.0288 |
| TACCCTAA | 0.435 |
| ACTAGCTG | -0.214 |
| GGTCATAC | 0.313 |
| ACCGCAAT | 0.319 |
| CAAAACTG | 0.0208 |
| AAAAGGTT | 0.444 |
| AAAGGTAA | 0.361 |
| ATCCCTAA | 0.006 |
| ACCACAAG | 0.259 |
